# The supplement of paper PMC6555819
# Experiments:
# Assay in all cases: PBM binding z-score (relative to random genomic background probes); higher = stronger binding; sequences stand for … in GC…GCGATTGACAGCGTAGAATGAAGG
# [1] = test system: FXR:RXRa (NR concentration 270 nM, RXRa partner concentration 90 nM)
# Summary of the method: (§1)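 Binding z-scores take random background probes as their reference. They come from custom Agilent 4×180K protein-binding microarrays incubated 1 h with ligand-free nuclear receptor dimers, with antibodies against each partner (one per run) detecting binding. Scanned fluorescence was regression-normalized.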
# [2] = test system: LXRa:RXRa (NR concentration 270 nM, RXRa partner concentration 90 nM)
# Summary of the method: as §1
# [3] = test system: LXRa homodimer (NR concentration 270 nM)
# Summary of the method: as §1
# [4] = test system: LXRb:RXRa (NR concentration 270 nM, RXRa partner concentration 90 nM)
# Summary of the method: as §1
# [5] = test system: LXRb homodimer (NR concentration 270 nM)
# Summary of the method: as §1
# [6] = test system: PPARa:RXRa (NR concentration 270 nM, RXRa partner concentration 90 nM)
# Summary of the method: as §1
# [7] = test system: PPARg:RXRa (NR concentration 180 nM, RXRa partner concentration 90 nM)
# Summary of the method: as §1
# [8] = test system: PPARg:RXRa 270nM:90nM, anti-RXR (NR concentration 270 nM, RXRa partner concentration 90 nM)
# Summary of the method: as §1
# [9] = test system: PPARg:RXRa 30nM:10nM, anti-RXR (NR concentration 30 nM, RXRa partner concentration 10 nM)
# Summary of the method: as §1
# [10] = test system: PPARg:RXRa 90nM:30nM, anti-RXR (NR concentration 90 nM, RXRa partner concentration 30 nM)
# Summary of the method: as §1
Sequence,PBM binding z-score [1],PBM binding z-score [2],PBM binding z-score [3],PBM binding z-score [4],PBM binding z-score [5],PBM binding z-score [6],PBM binding z-score [7],PBM binding z-score [8],PBM binding z-score [9],PBM binding z-score [10]
TCATATAGGTAATACAGGTTAAAGTCGGCATCTA,1.72,2.72,2.2,1.82,0.603,2.28,1.93,2.74,4.37,3.53
ACTCGGAGGACATAGGTCAGAGCTACGCCAGTGA,1.33,1.54,0.379,1.13,-0.23,2.89,3.73,4.68,2.29,3.87
TCAGACAGGTCAAGGTAACTCAGGTACGCAGTCG,4.86,4.63,0.984,3.22,0.435,4.62,3.57,4.27,3.93,4.13
TCATATAGGTAAAGTTGAAAGTCGAACGATATGA,0.231,0.886,-0.186,0.68,-0.123,2.11,1.9,3.23,3.72,3.52
GCAGACAGGTGAAACGCTGGTAACTCAGGGTGGC,-0.319,0.0267,-0.492,-0.149,-1.44,0.737,0.389,0.0806,-0.77,-0.171
CCTAGTTGGTCAGGACGTCACACACCGGATATGA,-0.0966,0.0885,0.373,-0.0236,0.306,-0.286,0.962,0.0606,-0.177,0.147
CCTTACGGGTCAAGAGGTTATAGCACGACGAGCG,6.14,4.17,0.128,3.63,-0.435,5.58,5.44,5.64,2.4,4.29
CGTCCAAGGTCAGCAGGTCCGTGAAAGCGACGTG,4.81,3.09,-0.42,2.19,-0.0479,4.13,2.24,3.15,0.0631,1.82
TCGAGTAAGTTACCAATGGGGCATTCAGCTTTCT,-0.407,-0.177,-0.53,0.203,-0.792,0.13,-0.296,0.61,0.958,0.917
CCTACTGGGCCAAAAAGGACATTGATGCCGATAA,-0.363,-0.495,-0.28,-0.539,-0.727,-0.00322,1.04,1.6,0.0632,1.17
CCTACTTGGCCAAAGGTCATTGATTCCAATGCTC,5.47,5.24,4.8,5.11,1.42,5.78,9.42,8.35,8.32,9.45
TATACAGGGCCAAAGGCCAGAGTACGAATGTCGA,0.18,0.14,-0.21,-0.197,0.431,1.38,4.12,4.61,2.62,4.32
TCATATGGGTAAAGGTGAAAGTCGAACGATATGA,0.574,1.13,-0.287,1.09,-0.607,3.53,5.17,5.52,4.64,5.69
TCTGCTAGGTCAGTTGGTCGGCTAACGAGCTGCC,0.77,0.605,-0.503,0.189,0.554,1.17,-0.329,1.54,1.35,1.7
GCTGCTAAGTCAGGTTGGTCAGCTAACGGGTACG,-0.434,-0.657,-0.43,-0.836,-0.829,-0.794,-0.46,-0.678,-0.924,-0.942
TCTGCTAGGTCAGTTAGTCAGCTAACGAGCTGCC,0.761,0.452,-0.662,0.131,-0.11,0.983,-0.0973,1.33,1.2,1.46
ACTCGGAGGACGAAGGTCAGAGCTACGCCAGTGA,0.736,1.2,-0.109,0.941,-0.551,2.3,2.67,3.52,1.07,3.02
GCTTACGGGACAAAGGTTATAGCATGAATAGAAT,1.23,1.56,0.265,2.04,-0.135,4.42,7.78,7.39,6.27,8.27
ATACGTAGGTTAAGGGTCATTCAGGTTGGTTCGC,5.1,4.98,2.92,4.46,1.03,5.41,7.56,7.6,6.33,8.26

Sequence,PBM binding z-score [1],PBM binding z-score [2],PBM binding z-score [3],PBM binding z-score [4],PBM binding z-score [5],PBM binding z-score [6],PBM binding z-score [7],PBM binding z-score [8],PBM binding z-score [9],PBM binding z-score [10]
ATATGTAGGTTAAGGTTCATTCAGGTTGGTTCGC,3.46,3.69,3.61,3.2,0.826,5.83,10.6,9.42,8.81,10.9
ATATGTAGGTTATCGGGTCATTCACTTTGCGCAT,3.3,3.17,2.13,3.23,1.51,5.02,7.09,6.26,3.66,5.87
GGACCGAGGGCAAGTTGATAGCAGAGTTTGATGG,0.721,0.322,-0.497,0.0428,-0.812,0.868,0.401,0.00699,-0.601,-0.0881
TCATATGGGTAAACAGGTGAAAGTCCGTAAGTTA,0.13,0.314,-0.0837,0.449,-0.731,1.85,2.04,2.98,2.52,2.89
CGTCCAAGATCAGAGAGGTCAGTGAATGCCGAGT,1.64,2,1.44,1.92,0.00137,2.52,0.376,0.581,0.00146,0.0792
CCTAGTTGGTCAAGGTCACACAGGCTATAGGTAC,4.41,4.07,1.88,3.56,0.583,4.31,3.32,3.88,1.62,2.62
ACACACAGGTGAGTGAAGGTAACTCAGCTGGACG,0.469,0.195,-0.241,-0.0782,-0.78,0.352,0.931,0.0284,-0.027,-0.278
GTACCAAGGTGAACAGGTCGTTGATGAGTAGGCG,0.658,0.647,-0.308,0.422,-0.997,2.34,1.64,1.88,0.3,1.02
GCTGCTAGGTCGGGTTGGTCAGCTAACGGGTACG,-0.105,-0.0902,-0.312,-0.21,-0.573,-0.124,-0.576,-0.344,-0.825,-0.553
ACAATTAGTTGACTTAGGGCAACCGATACGACGC,0.279,0.33,0.565,0.0599,0.612,0.00256,1.03,0.396,0.353,0.139
TATTGTAGATCAAGCAGGTTAAGAAAGCCTGAGT,-0.385,0.0261,-0.0497,-0.0709,0.0382,0.359,-0.08,0.334,0.0668,0.218
TCTTGTAGACCAAGCAGGTTAAGAAAGCCTGAGT,0.286,0.184,-0.371,-0.086,-0.534,0.881,-0.307,1.12,2.54,1.77
TAGTCTAGGTCATTGGGCCAGTATAGTACGCATC,4.44,4.2,2.26,2.54,2.53,4.28,5.91,4.82,3,4.56
TCATATAGGTAAAGGTGAAAGACGAACGATATGA,1.12,1.17,-0.192,1.28,0.0599,3.09,4.19,4.4,4.5,4.66
CGAACTAGGTCATCCAGGACAGTTAATACATTGA,4.18,2.59,0.501,2.29,0.155,4.77,7.57,6.32,3.81,5.9
ATCTTTAGGTAACCAAGTTCAGTGAATGCCGAAC,0.613,1.14,0.896,0.862,1.2,0.968,0.323,0.52,0.251,0.342
CCTAGCAGGCCAATCTGGGTCACGCAAGGCTTGA,1.04,1.43,-0.342,0.849,-1.08,3.34,3.18,3.08,0.775,2.35
TGATATAGGTAAATGCTAGGTGAAAGTCCGATCT,0.297,0.127,0.0779,-0.0435,-0.105,1.62,1.45,1.84,1.05,1.44
ATATGTAGGTTAAGGGTCCTTCAGGTTGGTTCGC,0.735,1.21,0.278,1.18,0.267,4.59,8.87,8.11,8.31,9.26
